High-throughput results deposited in PubChem by National Center for Advancing Translational Sciences (NCATS).
Most compounds without a hit are left out; they make up all but 0.49% or so of the library.
Vif-A3F inh: Vif-A3F binding inhibition; AID 602313; hit rate 0.2% among 390,000; HeLa A3F-eYFP + Vif (tagged APOBEC3F with the HIV-1 protein that degrades it), YFP fluorescence increase; Potency, µM (top dose mostly 46.1 µM); note: nearly all actives have a fitted effect of over 65% in size
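HeLa cells stably expressing A3F-eYFP plus Vif, plated and incubated overnight at 37 deg C, then exposed to compounds overnight at 37 deg C. Blocked degradation read as raised yellow fluorescence (Ex 488/Em 500-530).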
LDHA block: inhibitors of human lactate dehydrogenase A; purified LDHA, NADH/diaphorase-resazurin fluorescence; active compounds read low; activity change, % (values are at about 110 or 230 µM); hit rate 0.15% among 480,000; in the data active = activity change below about -30%; inconclusive = mostly about -25% to -30%
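Remaining NADH was detected by diaphorase (0.133 mg/mL) converting 37 µM resazurin to fluorescent resorufin, read at 0 and 20 minutes. The preceding 5-minute room-temperature reaction used 2 nM LDHA, 0.2 mM sodium pyruvate and 0.06 mM NADH at pH 7.4.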
Vif-A3G inh: inhibitors of Vif-APOBEC3G interaction; Q9HC16; HeLa A3G-eYFP + Vif (tagged APOBEC3G with the HIV-1 protein that degrades it), YFP fluorescence, overnight; Potency, µM (highest dose often 46.1 µM), actives largely listed as inhibitors; hit rate 0.076% among 410,000; note: nearly all actives have a fitted effect of over 60% in size
Target sequence (Q9HC16 whole entry, looked up): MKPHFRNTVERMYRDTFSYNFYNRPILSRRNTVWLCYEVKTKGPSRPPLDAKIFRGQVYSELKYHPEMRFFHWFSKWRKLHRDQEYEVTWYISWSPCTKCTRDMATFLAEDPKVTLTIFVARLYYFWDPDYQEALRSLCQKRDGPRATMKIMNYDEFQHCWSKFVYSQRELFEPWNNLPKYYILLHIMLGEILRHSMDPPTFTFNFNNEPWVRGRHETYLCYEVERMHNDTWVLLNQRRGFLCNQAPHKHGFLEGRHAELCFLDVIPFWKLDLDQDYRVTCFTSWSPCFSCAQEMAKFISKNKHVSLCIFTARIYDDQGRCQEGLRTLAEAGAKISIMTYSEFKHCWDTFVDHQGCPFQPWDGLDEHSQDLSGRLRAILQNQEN
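HeLa cells stably expressing Vif and C-terminally eYFP-tagged A3G, seeded overnight at 37 deg C, then exposed to compound by pintool overnight at 37 deg C. Rise in yellow fluorescence (Ex 488/Em 500-530, Acumen) marks blocked Vif-driven A3G degradation.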
Epigenetic derep: epigenetic control regulation, reporter derepression; Potency, µM (series often up to 53.9 µM), actives largely listed as activators; AID 1865; hit rate 0.2% among 280,000; murine LDR cells, GFP reporter derepression, 30 h; note: nearly all actives have a fitted effect of over 60% in size
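Murine LDR cells bearing a silenced CMV-driven GFP reporter were exposed to compound for 30 h at 37 C. After PBS washes, GFP-positive cells (20-120 um objects) counted by laser-scanning microplate cytometry.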
Apoferritin bind: candidate novel general anesthetic via apoferritin binding; hit rate 0.074% among 350,000; P02791; Potency, µM (highest dose often 77.5 µM), usual class: inhibitors; apoferritin/1-aminoanthracene competitive binding, fluorescence; AID 485281; note: nearly all actives have a fitted effect of over 20% in size
Target sequence (P02791 2-175 limits assumed): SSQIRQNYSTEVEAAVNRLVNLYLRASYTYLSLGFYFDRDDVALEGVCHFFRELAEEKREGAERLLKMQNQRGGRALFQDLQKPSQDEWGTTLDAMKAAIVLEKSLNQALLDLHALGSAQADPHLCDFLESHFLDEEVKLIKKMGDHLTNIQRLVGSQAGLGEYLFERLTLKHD
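Read-out: endpoint 1-AMA fluorescence, excitation 380 nm and emission 535 nm, after compounds sit 10 min at room temperature with 10 uM horse-spleen apoferritin in 50% saturated 1-AMA/PBS. Values come from four-parameter Hill fits.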
Each line names hits and unclear results; the compound was inactive in the other large screens. Unless noted, calls come from the whole dose curve; as a rule, active = well fitted curve in the direction sought with a large enough effect; inconclusive = small, poorly fitted or top-dose-only effect, or another doubt; inactive = no such curve, though single readings can be large; an effect the other way counts as inactive or inconclusive.

CCC(C)Sc1ccc(-c2nc3cnccn3c2NC2CCCCC2)cc1 (configuration not stated)	Vif-A3F inh inconclusive, Vif-A3G inh inconclusive (no result: Epigenetic derep, Apoferritin bind)
Fc1ccc(CNc2ccc(F)c(Cl)c2)cc1F	none (no result: Vif-A3F inh, Vif-A3G inh, Epigenetic derep, Apoferritin bind)
Nc1c(N(CCC2=CCCCC2)C(=O)c2ccc([N+](=O)[O-])o2)c(=O)[nH]c(=O)n1Cc1ccccc1	Vif-A3F inh 22.4µM (no result: Epigenetic derep, Apoferritin bind)
CC(=O)Oc1c(-c2ccc(Br)o2)oc2ccccc2c1=O	Vif-A3F inh 12.6µM (no result: Epigenetic derep)
COc1ccc(/C=N/N(C)C2=NS(=O)(=O)c3ccccc32)cc1	none (no result: Epigenetic derep)
CCC(=O)c1ccccc1OCCCn1cncn1	none
CCn1c(/C=C/N(C)c2ccccc2)[n+](CC)c2ccc(Cl)cc21	none
COc1cc(/C=C2/SC(=S)N(CC3CCCO3)C2=O)ccc1O (configuration not stated)	Vif-A3F inh 32µM
Cc1ccc2c3c([nH]c2c1)C(=O)CC(C)(C)S3	none
S=c1[nH]nc(-c2cc(-c3ccccc3)n[nH]2)n1/N=C/c1ccc(Br)s1	LDHA block -42.7
CCCCN(CC)CCCNC(=O)c1cn(CC)c2ccc(S(=O)(=O)N3CCOCC3)cc2c1=O	none
Cc1ccc(C)c(C(C)NC(=S)NCc2ccc(F)cc2)c1 (configuration not stated)	Vif-A3F inh 11.2µM (no result: Epigenetic derep)
O=C(CN1c2cccc3cccc(c23)S1(=O)=O)Nc1ccc(S(=O)(=O)N2CCOCC2)cc1	Vif-A3F inh 22.4µM
O=C(/C=C/c1ccncc1)c1cc(Cl)ccc1O	Vif-A3F inh 25.1µM, Vif-A3G inh inconclusive
COc1ccc(C(=O)Nc2ccc(S(=O)(=O)N3CCN(C)CC3)cc2)cc1	none (no result: Epigenetic derep, Apoferritin bind)
Cc1ccc(NC(=O)COC(=O)CSC(=S)N2CCOCC2)cc1C	Apoferritin bind 5.62µM
Cc1nn(C)c(C)c1CNCc1cccnc1N1CCOCC1	LDHA block -38.5 (no result: Vif-A3F inh, Vif-A3G inh, Epigenetic derep, Apoferritin bind)
Cn1cc(C2=C(c3ccc(Cl)cc3Cl)C(=O)NC2=O)c2ccccc21	Vif-A3F inh inconclusive, Vif-A3G inh inconclusive, Epigenetic derep 14µM
CC[n+]1c(/C=C/Nc2ccccc2)oc2ccccc21	Vif-A3F inh 11.2µM, Vif-A3G inh 7.94µM, Epigenetic derep 15.8µM, Apoferritin bind inconclusive
Cc1ccc(C(=O)N(CCC2=CCCCC2)c2c(N)n(Cc3ccccc3)c(=O)[nH]c2=O)o1	none (no result: Epigenetic derep, Apoferritin bind)
Cc1ccc2c(/C=C/c3ccc(N(C)C)cc3)c(C)cnc2c1	none (no result: Vif-A3F inh, Epigenetic derep, Apoferritin bind)
CC[n+]1c(/C=C/Nc2ccccc2)oc2ccc(OC)cc21	Vif-A3F inh 5.62µM, Vif-A3G inh inconclusive, Epigenetic derep 12.6µM
O=C1C(=Cc2cn(-c3ccccc3)nc2-c2ccc(OCc3ccccc3F)cc2)SC(=S)N1CCS(=O)(=O)O	LDHA block -34 (no result: Vif-A3F inh, Epigenetic derep, Apoferritin bind)
COCc1ccc(C(=O)NC2CCSc3ccccc32)cc1 (configuration not stated)	none (no result: Epigenetic derep)
CN(C)c1ccc(/C=C/c2ccc3ccccc3[n+]2[O-])cc1	Vif-A3G inh inconclusive (no result: Vif-A3F inh, Epigenetic derep, Apoferritin bind)
COc1ccc(O)c(C(=O)c2coc(=N)c(C(=O)Nc3ccc(SC(F)F)cc3)c2)c1	Vif-A3F inh 12.6µM
CC(C)OC(=O)c1cc(C(=O)c2cc(Br)ccc2O)coc1=N	Vif-A3F inh inconclusive, Epigenetic derep inconclusive, Apoferritin bind inconclusive
CCOc1ccc(-c2ncncc2-c2ccc(OC)cc2)c(O)c1	none
CCn1c(C)cs/c1=N\S(=O)(=O)c1ccccc1	none (no result: Epigenetic derep, Apoferritin bind)
COC(=O)c1ccc(CNCC(=O)Nc2ccc(C(=O)OC)cc2)cc1	none
N#C/C(=C/c1ccc(N2CCCCCC2)o1)c1ccc(Cl)cc1	Vif-A3F inh inconclusive, Vif-A3G inh inconclusive, Epigenetic derep 7.08µM
O=[N+]([O-])c1ccc(N/N=C/c2c[nH]c3ccccc23)cc1	Vif-A3F inh 12.6µM, Vif-A3G inh 7.94µM, Epigenetic derep 14.1µM
CC(C)CC(=O)NC(=S)N(Cc1ccccc1)Cc1ccccc1	Vif-A3F inh 25µM
S=c1[nH]nc(-c2cc(-c3ccccc3)n[nH]2)n1/N=C/c1c(Cl)cccc1Cl	none
CN(CCC#N)Cc1cc(=O)oc2ccc3ccccc3c12	none
COc1ccc(NC(=O)CSc2nc(N)c(C#N)cc2C#N)cc1	none
C#CCN1CCC(C(=O)NC(C)c2cccc(C(F)(F)F)c2)CC1 (configuration not stated)	none (no result: Vif-A3F inh, Vif-A3G inh, Epigenetic derep, Apoferritin bind)
Cc1cccc(NC(=O)Cn2cc(C(=O)C3CC3)c3ccccc32)c1	none (no result: Epigenetic derep)
O=C(N/N=C\c1ccco1)Nc1cccc(Cl)c1	none
Cc1ccc(OCC(O)Cn2c(NCCO)nc3c2c(=O)[nH]c(=O)n3C)cc1 (configuration not stated)	none (no result: Vif-A3F inh, Vif-A3G inh, Epigenetic derep, Apoferritin bind)
Cc1cc(N=Cc2c(O)n(-c3ccc4c(c3)OCO4)c(=O)c3ccccc23)ccn1	Vif-A3F inh 25µM, Vif-A3G inh inconclusive, Epigenetic derep inconclusive
Cc1ccccc1N1C(=O)c2cccc3c(N(C)CCO)ccc(c23)C1=O	Vif-A3F inh 12.6µM
Cc1cccc2cc3c(N)c(C(=O)N4CCc5ccccc54)sc3nc12	Vif-A3F inh 4.47µM, Vif-A3G inh inconclusive, Epigenetic derep inconclusive
CN(C)c1ccc(/C=C/c2cc[n+](C)cc2)cc1	Vif-A3F inh inconclusive, Vif-A3G inh inconclusive, Epigenetic derep 11.2µM
Nc1[nH]c2cc([N+](=O)[O-])ccc2c1-c1ccccn1	Vif-A3F inh 10µM, Vif-A3G inh inconclusive (no result: Epigenetic derep)
CCc1cccc2cc3c(N)c(C(=O)Nc4ccc(S(=O)(=O)N5CCCC5)cc4)sc3nc12	Vif-A3F inh inconclusive, Vif-A3G inh 3.55µM, Epigenetic derep 11.2µM
CCOc1ccccc1CN1CCC(N2CCOCC2)CC1	LDHA block -31 (no result: Epigenetic derep)
Cc1cccc2cc3c(N)c(C(=O)Nc4ccc(N5CCOCC5)cc4)sc3nc12	Vif-A3F inh inconclusive, Vif-A3G inh 12.6µM, Epigenetic derep inconclusive
C=CCN1C(=O)/C(=C2/Sc3ccc(OC)cc3N2C)SC1=Nc1ccccc1	Epigenetic derep inconclusive
O=C(Nc1cccnc1)C1CCCN(S(=O)(=O)c2ccccc2)C1 (configuration not stated)	none
CCn1c2ccccc2c2cc(CN3CCN(S(=O)(=O)Cc4ccccc4)CC3)ccc21	LDHA block -30
COc1ccc(NC(=O)CSc2nc3ccccc3c(=O)n2-c2ccc3c(c2)OCO3)c(OC)c1	none
Cc1nc(N2CCN(S(=O)(=O)c3ccc(F)cc3)CC2)c2c(-c3cccs3)csc2n1	none
CC[n+]1c(/C=C/N(C)c2ccccc2)oc2ccc(F)cc21	Vif-A3F inh inconclusive, Vif-A3G inh 3.98µM
CCOc1ccccc1OCCOCCN1CCN(Cc2ccccc2)CC1	LDHA block -31
Cc1ccc(N2C(=O)c3cccc4c(N)ccc(c34)C2=O)c2cccnc12	Vif-A3F inh inconclusive, Epigenetic derep 3.98µM
COc1ccccc1CNS(=O)(=O)c1ccc2[nH]cc(C(=O)O)c(=O)c2c1	LDHA block -56.3
Cc1ccc(-n2c(O)c(C=Nc3ccc4c(c3)OCO4)c3ccccc3c2=O)cc1C	Vif-A3F inh inconclusive, Epigenetic derep inconclusive
COc1ccc(NC(=O)COC(=O)c2cccn2C)cc1S(=O)(=O)N1CCCCC1	none (no result: Epigenetic derep, Apoferritin bind)
CC1CCCN(CCCOc2ccc([N+](=O)[O-])cc2)C1 (configuration not stated)	none
N=c1oc2c3c4c(cc2cc1C(=O)Nc1ccccc1)CCCN4CCC3	Epigenetic derep 0.282µM
Cc1cc(C)cc(NC(=O)Cn2cc(C(=O)C3CCCCC3)c3ccccc32)c1	Vif-A3F inh 7.08µM, Vif-A3G inh inconclusive
